{
  "source": "PubChem BioAssay (NCI)",
  "note": "Compounds without any hit were thinned out: in the full panel of roughly 83,000, 20% have a hit.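 Treatment: one concentration, 48 hours, 96-well format. Scoring: percent growth, with anything below 10 considered active.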 A number with no mark means an inactive call. Activity calls are given as the source filed them.",
  "data": [
    {"system": "SNB-75 CNS", "assay": "NCI-60 one-dose screen, 48 h (100 = growth as untreated, 0 = no growth, -100 = all killed)", "conditions": "10 µM unless noted", "values": [
      {"molecule": "COCCn1cc(-c2csc(-c3c[nH]c4ccccc34)n2)c2cccnc21", "growth": "20.5%"},
      {"molecule": "CCN(CC)c1ccc(-c2cc(-c3cc(OC)c(OC)c(OC)c3)nc(N3CCC(O)CC3)c2C#N)cc1", "growth": "-41.5% (active)"},
      {"molecule": "CN1C(=O)/C(=C/c2ccc(C(=O)Nc3ncc(Cc4cccc(C(F)(F)F)c4)s3)cc2)SC1=S", "growth": "64.1%"},
      {"molecule": "Nc1ncnc2c1N=C(c1ccc(Cl)cc1)CC(c1cccc(Nc3ccnc4cc(Cl)ccc34)c1)N2", "note": "(stereo not given)", "growth": "60.4%"},
      {"molecule": "COCCn1cc(-c2nc(-c3cc4cccnc4n3C)cs2)c2ccccc21", "growth": "61.3%"},
      {"molecule": "COC(=O)[C@]1(C)CCC[C@]2(C)[C@H]3C[C@@H]4[C@H]5[C@@H]6CC/C(=N\\OCC/C(N)=N/O)[C@H]5[C@@]3(CC[C@H]21)CC4(C(C)C)O6", "growth": "66.9%"},
      {"molecule": "Cc1cccc(-c2nc(C(C)C)sc2-c2ccnc(NCCCNS(=O)(=O)c3ccc(Cl)cc3)c2)c1", "growth": "97.5%"},
      {"molecule": "O=C(/C=C/C12c3ccccc3C(c3ccccc31)C1C(=O)NC(=O)C12)c1ccc(Cl)cc1Cl", "note": "(stereo not given)", "growth": "25.1%"},
      {"molecule": "CC(C)(C)CC(C)(C)Nc1c(-c2c(O)c3ccccc3oc2=O)nc2sc3ccccc3n12", "growth": "49.7%"},
      {"molecule": "CN(C)CCC(CCN(C)C)(C(=O)O)c1ccccc1", "growth": "97.2%"},
      {"molecule": "Cn1c(=O)[nH]c(=O)c2nc3c(nc21)-c1ccccc1C3=O", "growth": "88.9%"},
      {"molecule": "C=C(c1ccc(C(=O)O)c(F)c1)c1cc2c(cc1C)C(C)(C)CCC2(C)C", "growth": "74.3%"},
      {"molecule": "C=C1C(=O)O[C@H]2[C@H]1CC/C(COC(=O)C(=O)c1c[nH]c3ccc(Cl)cc13)=C\\CC[C@@]1(C)O[C@@H]21", "growth": "-97% (active)"},
      {"molecule": "N#Cc1c(-c2ccc(Br)cc2)nc2c(N=Nc3ccc(S(N)(=O)=O)cc3)c(N)nn2c1N", "growth": "56.9%"},
      {"molecule": "CCN(CC)CCN1C(=O)c2c(c3c4ccccc4[nH]c3c3ccc4ccccc4c23)C1=O", "growth": "76.1%"},
      {"molecule": "O=C(/C=C/c1ccccc1)N(C1CCCCC1)C1CCCCC1", "growth": "81.4%"},
      {"molecule": "CC1(C)CC[C@]2(CO)CC[C@]3(C)[C@](O)([C@H](O)C[C@@H]4[C@@]5(C)CCCNC(C)(C)[C@@H]5CC[C@]43C)[C@@H]2C1", "growth": "88.7%"},
      {"molecule": "Nc1nc(N(Cc2ccccc2)c2ccccc2)c2cn[nH]c2n1", "growth": "56.8%"},
      {"molecule": "CN1CC(c2ccc(Br)cc2)C(C(=O)c2ccc(Br)cc2)C12C(=O)Nc1ccccc12", "note": "(stereo not given)", "growth": "71.9%"},
      {"molecule": "Nc1nc(C(=O)N/N=C/c2ccc(F)cc2)nn1-c1ccc(S(N)(=O)=O)cc1", "growth": "83.1%"},
      {"molecule": "COc1ccc(-c2nc(SCC(=O)Nc3nc4ccc(C)cc4s3)[nH]c(=O)c2C#N)cc1OC", "growth": "60.4%"},
      {"molecule": "CNC(=O)NCC1OC(n2cnc3c(NC(=O)Nc4ccccc4)ncnc32)C2OC(=O)CC12", "note": "(stereo not given)", "growth": "96.7%"},
      {"molecule": "COc1ccc(NC(=O)c2ccc(Nc3ncnc4c3cnn4-c3cccc(F)c3)cc2)cc1", "growth": "93.9%"},
      {"molecule": "CC(C)NS(=O)(=O)/N=C1\\NC(=O)NC1=C(Cl)Cl", "growth": "104%"},
      {"molecule": "Cc1ccc2cnc(N)c(C#Cc3cc(C(=O)Nc4ccc(CN5CCN(C)CC5)c(C(F)(F)F)c4)cnc3C)c2c1", "growth": "-17.1% (active)"},
      {"molecule": "Cc1nn(-c2ccc([N+](=O)[O-])cc2)c2ncnc(N/N=C/c3ccccc3O)c12", "growth": "37.9%"},
      {"molecule": "CC(C)(C)OC(=O)CN1CCc2c(sc3ncnc(N4CCN(c5ccc(F)cc5)CC4)c23)C1", "growth": "82.6%"},
      {"molecule": "COC(=O)[C@@]1(C)CC[C@]2(C)CC[C@]3(C)C4=CC=C5C(=CC(=O)C(O)=C5C)[C@]4(C)[C@@H](O)C[C@@]3(C)[C@@H]2C1", "growth": "70.5%"},
      {"molecule": "Cc1cc(Cl)nc(N2CCN(CCNc3ccnc4cc(Cl)ccc34)CC2)n1", "growth": "87.5%"},
      {"molecule": "Cc1ccc(C)c2c1sc1nc(N3CCOCC3)c(C#N)c(=O)n12", "growth": "53.2%"},
      {"molecule": "COc1ccc2c(c1)CC[C@@H]1[C@@H]2CC[C@]2(C)c3c(cc(C#N)c4c3sc3ccccc34)C[C@@H]12", "growth": "86%"},
      {"molecule": "C=C1C(=O)O[C@H]2[C@H]1CC/C(COC(=O)NCc1ccc(Cn3c(=O)sn(-c4ccc(I)cc4)c3=O)cc1)=C\\CC[C@@]1(C)O[C@@H]21", "growth": "81.6%"},
      {"molecule": "O=C(O)CC(C(=O)O)/C(=C\\c1ccccc1)c1ccccc1", "note": "(stereo not given)", "growth": "83.2%"},
      {"molecule": "CCN(CC)CCOc1ccc(Nc2ncc3cc(-c4c(Cl)cccc4Cl)c(=O)n(CCOC)c3n2)cc1", "growth": "-39.9% (active)"},
      {"molecule": "O=C(c1ccc(Br)cc1)C(Br)C(c1ccc(Cl)cc1)C(c1ccccc1)[N+](=O)[O-]", "note": "(stereo not given)", "growth": "89.4%"},
      {"molecule": "CN1CCOCCN(C)Cc2ccc3ccc(cc3c2)CN(C)CCOCCN(C)Cc2ccc3ccc(cc3c2)C1", "growth": "78.3%"},
      {"molecule": "COc1ccc(CN2C(=O)OC(C)(COC(C)=O)C2=O)cc1", "note": "(stereo not given)", "growth": "100%"},
      {"molecule": "CN(C)c1ccc(/C=N\\NC(=O)c2ccc3nc(-c4ccc(Cl)cc4)[nH]c3c2)cc1", "growth": "97.2%"},
      {"molecule": "COCCn1cc(-c2csc(-c3c[nH]c4ccc(F)cc34)n2)c2cccnc21", "growth": "39.7%"},
      {"molecule": "C/C(Cc1ccc(Cl)cc1)=C(\\c1ccc(OCCN2CCCCCC2)cc1)c1ccc(OC(=O)c2ccccc2)cc1", "growth": "77.3%"}
    ]}
  ]
}
